Laboratory results taken from PubChem BioAssay AID2073 (Sanford-Burnham Center for Chemical Genomics, 2009).
About 570 (0.2%) of roughly 290,000 compounds were called active. Inconclusive results (about 1%) are left out. Cut-off read from the data, not from the text of the source: active = inhibition mostly above about 51% (no sharp cut-off); inconclusive = no clear call, values can overlap the other calls; inactive = mostly below about 53%. For the sample, actives were picked, then their nearest neighbours and some compounds at random.

Molecular target: Voltage-dependent N-type calcium channel subunit alpha-1B (Homo sapiens) (UniProt Q00975)
Sequence (Q00975 whole entry, looked up): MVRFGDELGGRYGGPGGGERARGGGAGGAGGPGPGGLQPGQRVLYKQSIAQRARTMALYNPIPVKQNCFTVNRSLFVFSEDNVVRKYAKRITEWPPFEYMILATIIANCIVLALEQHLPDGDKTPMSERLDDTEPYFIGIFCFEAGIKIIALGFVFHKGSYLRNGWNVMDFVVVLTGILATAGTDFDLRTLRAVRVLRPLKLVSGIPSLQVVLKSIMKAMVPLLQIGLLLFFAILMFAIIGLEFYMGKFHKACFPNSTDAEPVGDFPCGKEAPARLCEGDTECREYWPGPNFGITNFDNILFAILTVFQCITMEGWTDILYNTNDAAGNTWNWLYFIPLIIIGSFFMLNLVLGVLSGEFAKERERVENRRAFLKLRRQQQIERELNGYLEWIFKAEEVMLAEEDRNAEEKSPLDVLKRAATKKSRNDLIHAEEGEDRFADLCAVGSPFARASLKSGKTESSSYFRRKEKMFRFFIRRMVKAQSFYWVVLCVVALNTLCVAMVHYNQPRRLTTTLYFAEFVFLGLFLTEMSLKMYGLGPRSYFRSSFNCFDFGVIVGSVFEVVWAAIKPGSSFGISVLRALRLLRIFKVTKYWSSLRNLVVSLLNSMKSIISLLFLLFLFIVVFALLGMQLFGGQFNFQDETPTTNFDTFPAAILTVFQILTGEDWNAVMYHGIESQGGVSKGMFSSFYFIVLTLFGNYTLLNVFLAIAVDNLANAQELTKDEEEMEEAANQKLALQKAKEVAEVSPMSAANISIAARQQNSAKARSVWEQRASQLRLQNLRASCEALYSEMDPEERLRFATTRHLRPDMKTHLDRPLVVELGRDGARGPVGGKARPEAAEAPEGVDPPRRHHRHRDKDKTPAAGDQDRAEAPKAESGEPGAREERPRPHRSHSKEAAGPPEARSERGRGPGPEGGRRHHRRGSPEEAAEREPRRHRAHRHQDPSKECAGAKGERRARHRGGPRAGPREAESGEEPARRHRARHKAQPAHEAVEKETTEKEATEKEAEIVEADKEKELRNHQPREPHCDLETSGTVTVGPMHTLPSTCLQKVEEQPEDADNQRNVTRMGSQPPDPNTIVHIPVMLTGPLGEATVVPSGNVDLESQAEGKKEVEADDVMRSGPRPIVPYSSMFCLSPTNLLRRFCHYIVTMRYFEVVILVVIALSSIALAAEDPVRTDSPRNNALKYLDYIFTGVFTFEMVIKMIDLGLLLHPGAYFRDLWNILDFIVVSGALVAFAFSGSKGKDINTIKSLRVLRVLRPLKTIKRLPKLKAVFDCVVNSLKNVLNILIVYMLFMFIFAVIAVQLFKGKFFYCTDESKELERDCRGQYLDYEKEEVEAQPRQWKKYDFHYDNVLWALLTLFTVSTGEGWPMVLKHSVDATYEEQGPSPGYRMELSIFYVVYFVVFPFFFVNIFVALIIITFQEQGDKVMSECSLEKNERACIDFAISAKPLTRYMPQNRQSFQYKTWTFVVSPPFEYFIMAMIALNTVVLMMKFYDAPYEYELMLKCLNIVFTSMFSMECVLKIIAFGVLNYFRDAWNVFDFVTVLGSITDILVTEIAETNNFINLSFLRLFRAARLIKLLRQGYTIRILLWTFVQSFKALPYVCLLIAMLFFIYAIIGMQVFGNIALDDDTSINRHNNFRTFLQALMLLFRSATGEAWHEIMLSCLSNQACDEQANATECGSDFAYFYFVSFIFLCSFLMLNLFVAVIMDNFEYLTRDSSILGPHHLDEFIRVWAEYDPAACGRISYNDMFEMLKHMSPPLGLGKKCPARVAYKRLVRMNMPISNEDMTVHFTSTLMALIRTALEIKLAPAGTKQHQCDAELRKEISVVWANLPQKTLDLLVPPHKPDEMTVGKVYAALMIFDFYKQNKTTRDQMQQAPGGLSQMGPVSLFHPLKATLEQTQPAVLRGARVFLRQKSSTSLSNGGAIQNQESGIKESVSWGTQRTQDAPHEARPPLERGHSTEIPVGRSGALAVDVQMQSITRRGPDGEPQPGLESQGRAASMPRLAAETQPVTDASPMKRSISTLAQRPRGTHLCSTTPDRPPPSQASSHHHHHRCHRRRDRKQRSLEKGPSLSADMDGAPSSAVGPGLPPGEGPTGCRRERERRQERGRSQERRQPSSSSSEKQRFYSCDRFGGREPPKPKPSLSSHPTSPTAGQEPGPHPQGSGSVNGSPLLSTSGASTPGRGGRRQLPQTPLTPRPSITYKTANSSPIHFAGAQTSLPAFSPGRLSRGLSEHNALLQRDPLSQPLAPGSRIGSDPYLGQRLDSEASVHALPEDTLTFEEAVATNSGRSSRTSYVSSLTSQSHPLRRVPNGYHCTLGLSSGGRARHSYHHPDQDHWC
Experiment: disruptors of CaV2.2 binding to Mint1 – biochemical, HTRF (AID 2073)
Conditions: HTRF protein-protein interaction, Mint1-CaV2.2, at 20 µM, stronger effect = higher value

With `COc1ccc(-c2nnc(SCC(=O)NCc3cccs3)n2C(C)C)cc1` the inhibition was -14.7% (inactive).
In the case of `Cc1ncoc1C(=O)Nc1ncc([N+](=O)[O-])s1`, the inhibition is reported as 68% (active).
`COc1cccc(CC(Cc2nc3ccccc3[nH]2)c2nc3ccccc3[nH]2)c1` (stereo not drawn) was tested, and the inhibition was 4.4% (inactive).
With `COc1ccc(C2(C)NC(=O)N(CC(=O)Nc3ccc(S(=O)(=O)N4CCCC4)cc3)C2=O)cc1` (stereo not drawn) the inhibition was 4.9% (inactive).
For `O=c1c2c(nc3nc(NCc4cccc5ccccc45)[nH]n13)CCC2`, the inhibition was 4.9% (inactive).
With `O=C(CN1CCOCC1)Nc1cccc(S(=O)(=O)N2CCCCCC2)c1` the inhibition was -5.9% (inactive).
With `CCOC(=O)c1c(N2C(=O)C=CC2=O)sc(C)c1C` the inhibition was 65.5% (active).
In the case of `N=C1C(c2nc(-c3ccc(Br)cc3)cs2)=C(O)CN1NC(=O)c1ccc([N+](=O)[O-])cc1`, the inhibition is reported as 34.5% (inactive).
With `O=C(O)CC(C(=O)O)N1C(=O)/C(=C/C=C/c2ccco2)SC1=S` (stereo not drawn) the inhibition was 27.4% (inactive).
`CCOC(=O)C1C(=O)NC(SC)=C(C#N)C1c1ccccc1F` (stereo not drawn) was tested, and the inhibition was -5.1% (inactive).
`O=C(OCn1ncc(Cl)c(Cl)c1=O)c1ccc(F)cc1` was tested, and the inhibition was -3% (inactive).
For `O=C(O)c1ccc(/C=C/c2nc3sc4c(c3c(=O)[nH]2)CCC4)cc1`, the inhibition was 40.5% (inactive).
For `CC1=CC(=O)c2c(O)ccc(O)c2C1=O`, the inhibition was 85.1% (active).
In the case of `Cn1c(=O)c(C(=O)COC(=O)c2cc(-c3ccco3)nc3ccccc23)c(N)n(Cc2ccccc2)c1=O`, the inhibition is reported as 55.8% (active).
For `Cc1ccc(/C=C/c2nc3ccccc3[nH]2)o1`, the inhibition was 44.8% (inactive).
In the case of `O=C(O)c1cccnc1-c1ncccc1C(=O)O`, the inhibition is reported as -7.6% (inactive).
`O=C1C2C3C=CC(C3)C2C(=O)N1c1ccc(-c2nc3ccccc3o2)cc1` (stereo not drawn) was tested, and the inhibition was 15.5% (inactive).
In the case of `CC(=O)Nc1ccc(S(=O)(=O)N2CCOCC2)cc1`, the inhibition is reported as 11.4% (inactive).
In the case of `CC1(C)Cc2c(c(N3CCCC3)nc3sc4c(N5CCN(CCO)CC5)ncnc4c23)CO1`, the inhibition is reported as -8.9% (inactive).
In the case of `CC(C)n1nc(C(=O)N2CCN(S(=O)(=O)c3cccs3)CC2)c2ccccc2c1=O`, the inhibition is reported as -6.3% (inactive).
For `COc1cc(/C=C2\SC(N)=NC2=O)ccc1OCC(=O)Nc1ccc(C)cc1`, the inhibition was 61.4% (active).
In the case of `CCCCc1ccc(-c2csc(/C(C#N)=C/c3ccc(C)o3)n2)cc1`, the inhibition is reported as 16.8% (inactive).
For `Cc1cc(-c2csc(NC(=O)c3ccc(C#N)cc3)n2)c(C)n1Cc1ccco1`, the inhibition was 74% (active).
With `Oc1c(Br)cc(/C=N/n2c(-c3ccccc3)n[nH]c2=S)c(O)c1Br` the inhibition was -12.3% (inactive).
In the case of `COc1ccccc1CNC(=O)c1ccc(Br)o1`, the inhibition is reported as -2% (inactive).
For `O=C(CCCSc1ccccc1)Nc1nc(-c2ccco2)c(-c2ccco2)s1`, the inhibition was 71.8% (inactive) and the inhibition (measured here: average of repeat tests) was -7.2%.
With `COc1ccc2[nH]c(=O)c(CN(Cc3ccco3)C(c3nnnn3Cc3ccccc3)C(C)C)cc2c1` (stereo not drawn) the inhibition was 12.1% (inactive).
With `Nc1ccc(-c2nc3ccc([N+](=O)[O-])cc3[nH]2)cc1` the inhibition was 13.5% (inactive).
In the case of `COc1ccc(-c2nnc(SCC(=O)NCCc3ccccc3)o2)cc1`, the inhibition is reported as 2.1% (inactive).
With `O=C(N/N=C/c1ccc([N+](=O)[O-])o1)c1cc(-c2ccncc2)nc2ccccc12` the inhibition was 20.1% (inactive).
`CC(=O)NNC(=O)c1sc(=S)n2c1[nH]c(=O)c1sccc12` was tested, and the inhibition was 46.1% (inactive).
For `COc1ccc(C(NC(=O)CC(C)C)c2c(O)ccc3ccccc23)cc1` (stereo not drawn), the inhibition was 15.2% (inactive).
`CCCn1c(SCC(=O)N2c3ccc(F)cc3CCC2C)nnc1-c1ccccn1` (stereo not drawn) was tested, and the inhibition was 7% (inactive).
With `COC(=O)C1=C(C)N(CCCC(=O)O)C(=O)NC1c1ccc(-c2ccccc2)cc1` (stereo not drawn) the inhibition was -4.2% (inactive).
With `Cc1ccc2c(Cl)cc(Cl)c(OCC(=O)NC(=O)NCc3ccco3)c2n1` the inhibition was 17.4% (inactive).
For `O=S(=O)(NC1=NCCCCC1)c1ccccc1Cl`, the inhibition was 7.5% (inactive).
With `O=C(COc1ccccc1[N+](=O)[O-])N/N=C/C=C/c1ccco1` the inhibition was 4.5% (inactive).
For `CCOC(=O)C1=C(O)c2ccccc2C(=O)/C1=C\c1ccc(CC)cc1`, the inhibition was 54.8% (active).
With `Cc1nc2sc(C(c3cccc(F)c3)N3CCN(C(=O)c4ccco4)CC3)c(O)n2n1` (stereo not drawn) the inhibition was 3.9% (inactive).
For `CCCCCC(=O)N(O)C1CC(=O)N(c2ccccc2)C1=O` (stereo not drawn), the inhibition was 44.4% (inactive).
With `O=S(=O)(Nc1ccncc1)c1cc(Cl)c(Cl)cc1Cl` the inhibition was 12.2% (inactive).
In the case of `CC(=O)Nc1ccc(NC(=O)c2cc(-c3cc(C)c(C)cc3O)n[nH]2)cc1`, the inhibition is reported as -5.1% (inactive).
For `CC(NC(=O)c1cc(Br)ccc1Br)c1ccccc1` (stereo not drawn), the inhibition was 15.9% (inactive).
With `COc1ccc(/C=C2\SC(=S)N(CCC(=O)NCCCN3CCOCC3)C2=O)cc1` the inhibition was -10.7% (inactive).
With `CN1CCN(c2c(F)cc3c(=O)c(C(=O)O)cn4c3c2OCN4C)CC1` the inhibition was 33.2% (inactive).
`O=C(CN1C2CCCC1CC(NC(=O)c1ccccc1)C2)Nc1ccccc1` (stereo not drawn) was tested, and the inhibition was 8.3% (inactive).
In the case of `CCOc1ccc(C(CCc2ccccc2)NC(=O)c2ccccc2F)cc1OCC` (stereo not drawn), the inhibition is reported as 5.7% (inactive).
With `CP(=O)(COC(=O)c1ccccc1)COC(=O)c1ccccc1` the inhibition was -9.7% (inactive).
`O=C([C@@H]1Cc2ccccc2CN1)N1CCN(Cc2ccccc2)CC1` was tested, and the inhibition was 8.9% (inactive).
In the case of `NNC(=O)c1oc2nc(-c3ccccc3)cc(-c3ccccc3)c2c1N`, the inhibition is reported as 18.4% (inactive).
`O=S(=O)(c1ccc(-c2csc(Nc3ccc(Br)cc3)n2)cc1)N1CCCC1` was tested, and the inhibition was -7.1% (inactive).
For `O=C(Nc1ccc2nc(-c3ccco3)c(-c3ccco3)nc2c1)N1CCCCCC1`, the inhibition was 71.2% (active).
In the case of `COc1cc(C2c3c([nH]c(=O)[nH]c3=O)Nc3ccc4ccccc4c32)ccc1O` (stereo not drawn), the inhibition is reported as -1.1% (inactive).
`NS(=O)(=O)c1ccc(NC(=O)COC(=O)c2cnccn2)cc1` was tested, and the inhibition was 51.2% (active).
With `COc1cc(C(=O)NS(=O)(=O)c2ccccc2C)ccc1Cc1cn(C)c2ccc(NC(=O)OC3CCCC3)cc12` the inhibition was 51.7% (active).
For `O=C(/C=C/c1cccs1)Nc1nc(-c2ccccc2)cs1`, the inhibition was 10% (inactive).
With `CCS(=O)(=O)N1CCCC(C(=O)N2CCc3ccccc3C2)C1` (stereo not drawn) the inhibition was 0% (inactive).
For `COc1ccc(NC(=S)Nc2cccc3cnccc23)cc1`, the inhibition was 77.7% (active).
With `Cc1cc(Cl)ccc1N=C1N=C(N)c2ccccc21` the inhibition was -3.2% (inactive).
With `COc1cccc(/C=C(\CC(=O)O)c2nc3ccccc3s2)c1` the inhibition was -2.6% (inactive).
For `CCOc1ccc(Oc2c(C)oc3cc(O)ccc3c2=O)cc1`, the inhibition was 15.1% (inactive).
`Cc1ccc2cc(CN(C(=O)c3cccs3)c3ccccc3)c(=O)[nH]c2c1` was tested, and the inhibition was 4.6% (inactive).
